BCR signal inh: chronic active BCR signaling inhibition. ABC-DLBCL IkBa-CBG/CBR reporter, luminescence ratio, 4 h. Potency, µM (titrated, usually from 46.1 µM), for inactives: at the highest dose activity change, negative = inhibition, hits mostly inhibitors. actives 0.05% (n = 340,000). AID 493014; active = well fitted inhibition curve with a large enough effect in the signal ratio, with a control signal flat, not every such curve was filed as active; inconclusive = small, poorly fitted or top-dose-only effect, or effect the other way, or a change in a side signal; the % refers to the signal ratio;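 note: plate controls were basal doxycycline-induced cells for no effect and cells given 10 µM MG132 for full effect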
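Concentration-response series (up to 46 uM) were applied to TMD8 dual-reporter cells for 4 h at 37C with doxycycline. Green/red ratio, after filter-overlap correction, defined %Activity; red signal alone was normalised to basal cells and zero luminescence.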
VP16 counter: inhibits Gal4-VP16 luciferase reporter, ROR gamma counter-screen. Drosophila S2 Gal4-VP16 UAS-luciferase, luminescence, 20 h. Potency, µM (titrated, usually from 53.6 µM), inactives show at the highest dose activity, negative = inhibition, most hits filed as inhibitors. actives 3.5% (n = 310,000). AID 2546;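 note: Gal4-VP16 expression switched on by copper sulfate through the metallothionein promoter; % is set by controls: 0 for no effect and ±100 for the full control effect; nearly all actives have a fitted effect of over 50% in size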
Mito fusion yeast: blocks mitochondrial division or promotes mitochondrial fusion | S. cerevisiae fusion-defective mutant growth rescue, CellTiterGlo 48 h | Potency, µM (series often up to 46.1 µM), for the others: at the top dose growth rescue (activation), most hits filed as activators | actives 0.23% (n = 320,000) | AID 485298; note: % of control where 0% means no effect; nearly all actives have a fitted effect of over 45% in size
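S. cerevisiae fusion-defective temperature-sensitive mutants (e.g. fzo1-1, mgm1-5) grown 48 h at 37C in YPEG (ethanol/glycerol non-fermentable) medium with 23 nl compound per well; growth rescue read as CellTiterGlo luminescence.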
uPA generation: blocks generation of uPA at the cell surface. cell surface uPA generation assay, qHTS. Potency, µM (top dose mostly 38.3 µM), for inactives: at the top dose activity change, negative = inhibition, hits mostly inhibitors. actives 0.31% (n = 330,000); active = well fitted inhibition curve with a large enough effect; inconclusive = small, poorly fitted or top-dose-only effect; inactive = no such curve, though single readings can be large or run the other way; tested in mouse RAW 264.7 cells; note: % is set by controls: 0 for no effect and ±100 for the full control effect; nearly all actives have a fitted effect of over 55% in size
a7 integrin act: integrin-mediated muscular dystrophy alleviation activation. AID 624291. actives 0.064% (n = 350,000). alpha7betagal myoblasts, beta-gal FDG fluorescence, 48 h. Potency, µM (top dose mostly 38.3 µM), inactives show top-dose activation, most hits filed as activators;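 note: 100% = response of the positive control SU9516; nearly all actives have a fitted effect of over 60% in size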
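Alpha7betagal+/- myoblasts (passage 13) were plated 16-24 hr, then exposed to compounds (1:260 dilution of DMSO stock) for 48 hours at 37C. After MPER lysis, β-galactosidase reporter activity was read as FDG fluorescence (ex 480/em 540) after 30 minutes.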
RORg inh: inhibitors of mouse ROR gamma transcriptional activity | actives 5.4% (n = 310,000) | Drosophila S2 Gal4-RORgamma UAS-luciferase reporter, 20 h | AID 2551 | Potency, µM (series often up to 53.6 µM), for the others: top-dose activity change, negative = inhibition, hits mostly inhibitors; note: % is set by controls: 0 for no effect and ±100 for the full control effect; nearly all actives have a fitted effect of over 60% in size
Target sequence (P51450 whole entry, looked up, the tested form may be a part): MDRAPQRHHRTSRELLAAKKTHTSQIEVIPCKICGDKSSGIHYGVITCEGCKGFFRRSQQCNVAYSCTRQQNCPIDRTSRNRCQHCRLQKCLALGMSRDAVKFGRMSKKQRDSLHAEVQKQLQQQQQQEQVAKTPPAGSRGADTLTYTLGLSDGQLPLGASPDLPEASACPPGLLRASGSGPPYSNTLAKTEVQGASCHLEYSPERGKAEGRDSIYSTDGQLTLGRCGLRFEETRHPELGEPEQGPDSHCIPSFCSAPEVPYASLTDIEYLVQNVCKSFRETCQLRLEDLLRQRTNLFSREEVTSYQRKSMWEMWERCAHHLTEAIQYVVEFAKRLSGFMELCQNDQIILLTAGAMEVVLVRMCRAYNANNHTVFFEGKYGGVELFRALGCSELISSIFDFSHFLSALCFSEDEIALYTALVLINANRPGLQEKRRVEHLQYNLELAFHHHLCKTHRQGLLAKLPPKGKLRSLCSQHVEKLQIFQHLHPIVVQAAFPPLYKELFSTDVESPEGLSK
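Schneider cells (Drosophila), stable Gal4 DBD–ROR gamma + UAS-luc; 1 hr cmpd preincubation; Cu2+ induction 700 uM final; 20 hr ambient; luminescence.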
* hit, by the source's call; u = inconclusive; x = no result shown; ! = a repeat was not active; [ ] = remark or other dose. Shown are actives, neighbours in structure and some others; about 5.5% of the full set was active somewhere. Unless noted, calls come from the whole dose curve; as a rule, active = well fitted curve in the direction sought with a large enough effect; inconclusive = small, poorly fitted or top-dose-only effect, or another doubt; inactive = no such curve, though single readings can be large; an effect the other way counts as inactive or inconclusive. Potency is the fitted concentration of half-maximal effect.

SMILES | BCR signal inh | VP16 counter | Mito fusion yeast | uPA generation | a7 integrin act | RORg inh
Cc1ccc(-c2cn(-c3ccccc3)c(SCC(=O)NC3CCS(=O)(=O)C3)n2)cc1C (stereo not given) | u | u | -1% | 4% | -23% | 13µM*
Cc1ccc(CNS(=O)(=O)c2ccc3c(c2)NC(=O)CS3)cc1 | -1% | -14% | 0% | -1% | 22% | 0%
O=C(c1ccco1)N1CCn2c1nc1ccccc12 | 5% | 3% | 0% | 0% | 31% | u
S=c1[nH]nc(-c2ccncc2)n1/N=C/c1cn(-c2ccccc2)nc1-c1ccccc1 | -3% | 1% | 7% | 2% | -7% | -10%
Cc1cccc(-c2nnc(SCc3nc4ccccc4[nH]3)n2Cc2ccco2)c1 | 4% | -4% | -3% | 3% | -40% | -44%
CC(=O)O[C@@]1(C(C)=O)CCC2C3C=C(Cl)C4=CC(=O)C5CC5[C@@]4(C)C3CC[C@]21C (stereo not given in full) | x | -7% | x | x | x | 1%
CC(C)C1S/C(=N/N=C/c2ccco2)NC1=O (stereo not given) | 0% | 3.2µM* | -2% | 2% | -16% | 0.2µM*
CCCCN(C(=O)COC(=O)c1ccccc1)c1c(N)n(CCC)c(=O)[nH]c1=O | -5% | x | x | 5% | 7% | x
O=C(CNC(=O)c1[nH]cnc1C(=O)N[C@@H](Cc1ccccc1)C(=O)OCc1ccccc1)OCc1ccccc1 | u | u | -2% | 5% | -19% | u
FC(F)(F)Oc1ccc(NC(=S)Nc2ccccc2N2CCOCC2)cc1 | 1% | u | -2% | -1% | -28% | 7.9µM*
Cc1oc2c(c1C(=O)c1ccccc1)C(=O)C(=O)c1ccccc1-2 | u | 3.2µM* | -11% | -11% | -52% | 2.8µM*
S=C(NCCc1ccccn1)Nc1ccccc1Cl | -4% | 13µM* | -6% | 3% | -33% | 6.3µM*
CCCC(=O)Nc1ccc2c(c1)nc(CN1CCN(C(=O)OCC)CC1)n2CC | u | 1% | 4% | 3.5µM* | -38% | 5%
Cc1cc(OCC(=O)N(C(C)C)C(C)C)ccc1Cl | -1% | u | -3% | -5% | 0% | 1.6µM*
NC(=S)Nc1ccccc1Br | -3% | 35µM* | 1% | 18% | 9% | u
O=C(Nc1nc2ccccc2n1CCN1CCCCC1)c1ccc(Cl)cc1 | u | u | -1% | x | x | -43%
CCC(=O)Nc1nc(CC(=O)Nc2ccccc2OC)cs1 | -9% | 2% | -3% | -3% | 20% | 18%
Cc1c(C)c2cccnc2c2ncccc12 | 4% | x | 6% | u | -48% | x
Cn1c(=O)c(/C=C/c2ccc(F)cc2)nc2ccccc21 | -23% | -4% | 18% | 2% | -9% | 13%
CC(C)(C)CC(C)(C)NC(=S)Nc1ccc2nc(-c3ccccn3)c(-c3ccccn3)nc2c1 | -11% | u | -7% | x | -17% | 7.1µM*
COc1cc(-c2n[nH]c(=S)n2-c2ccc(Br)cc2)cc(OC)c1OC | u | u | -4% | -1% | -21% | 8.9µM*
CCNC(=S)NNC(=O)c1csc2c1CCCC2 | u | -24% | -6% | x | 6% | 3.2µM*
Cc1ccc(CN2CC(C(=O)N(C)CC(=O)Nc3cccc(F)c3)CC2=O)cc1 (stereo not given) | 0% | 25% | -1% | 7% | 14% | 40%
CCOc1ccc(NC(=O)CSC2=Nc3ccccc3C3=NC(CCC(=O)NCc4ccccc4)C(=O)N23)cc1 (stereo not given) | 17% | x | x | x | x | x
CC1=C(C(=O)OC(C)C)C(c2ccccc2)NC(=S)N1C (stereo not given) | 1% | u | -11% | 2% | 15% | 14µM*
SMILES | BCR signal inh | VP16 counter | Mito fusion yeast | uPA generation | a7 integrin act | RORg inh
COc1ccccc1-c1ccc2ncnc(N(C)Cc3ccco3)c2c1 | x | u | x | x | x | 14%
CC1CC(=S)Nc2ccccc2N1C(=O)Nc1ccccc1 (stereo not given) | -1% | u | -6% | -5% | u | 10µM*
Cc1ccc(NC(=O)c2ccc(NCCN)c([N+](=O)[O-])c2)cc1Cl | u | -8% | -18% | -5% | 0% | -12%
COc1ccc(/C=N/Nc2cc(C)nc(-n3nc(C)cc3C)n2)cc1 | u | 0.35µM* | -2% | -7% | -38% | 0.32µM*
Cn1ccc2cc(-c3ccc4ncnc(NCc5cccnc5)c4c3)ccc21 | 0% | x | -14% | x | x | x
Cc1ccc(/C=N/NC(=O)CNC(=O)COc2ccccc2)cc1 | 4% | 2% | -1% | 4% | -10% | 10%
O=C(Nc1ccccc1)N1CCCC2(CCN(C(=O)c3ccco3)CC2)C1 | x | -1% | x | x | x | 40%
Cc1ncc2c(c1O)COP(=O)(O)OC2 | x | -3% | x | x | x | 2%
O=C(O)c1cccc(NC(=O)c2ccc3c(c2)C(=O)N(CC2CCCO2)C3=O)c1 (stereo not given) | u | -30% | 0% | 3% | 16% | 0.56µM*
O=[N+]([O-])c1ccc(/C=N/N/C(=N/c2ccccn2)c2ccccn2)cc1 | -30% | -4% | -4% | -1% | -6% | 11µM*
COc1cc2c(cc1O)CCN[C@@]21CS[C@H]2c3c(OC(C)=O)c(C)c4c(c3C(COC1=O)N1C2C2c3c(cc(C)c(OC)c3O)CC([C@@H]1O)N2C)OCO4 (stereo not given in full) | x | 0.45µM* | x | x | x | 0.14µM*
Cc1cccc(N2CN(Cc3cccnc3)CNC2=S)c1C | 2% | -7% | -6% | -2% | 21% | -21%
C/C(=N\NC(=S)Nc1ccccc1C)c1ccc(O)cc1 | u | u | -4% | 20% | 2% | 10µM*
COc1ccc(-c2cccc(-c3cc(=O)oc4cc(OC)cc(OC)c34)c2)cc1 | u | x | x | 0.79µM* | 18% | x
COc1ccc(/C=N/Nc2nonc2N)cc1 | 7% | 4% | -4% | 2% | 6% | -8%
Cc1ccc(-n2ncc3c(NC4CCCCC4)ncnc32)cc1Cl | 3% | x | x | x | x | x
COc1cccc(NC(=O)CSC2=Nc3ccccc3C3=NC(CCC(=O)NC4CCCCC4)C(=O)N23)c1 (stereo not given) | 15% | x | x | x | x | x
Cc1ccc(S(=O)(=O)Nc2ccc3c(c2)n(C)c(=O)n3C)cc1 | 1% | u | -1% | -8% | u | 35%
N#CC(=C=[N-])c1nc2ccccc2nc1-[n+]1cccc(NC(=O)c2ccccc2)c1 | 3% | u | -2% | 1% | 19% | 5µM*!
O=C(NN=C1CCCC1)c1ccc(O)cc1 | u | u | 2% | 4% | -21% | 11µM*
Cc1cccc(NC(=S)NCc2ccccn2)c1 | u | u | -11% | -2% | 18% | 5µM*

Screens: PubChem, National Center for Advancing Translational Sciences (NCATS)
